The nature of experiment [1]: qHTS profiling of the MIPE4 collection as inhibitors of Plasmodium falciparum (DD2) proliferation (AID 743345; call rule not given here). Particulars: P. falciparum Dd2 in erythrocytes, SYBR Green DNA, 72 h; at 28.5 µM (top of the series) unless noted. The essentials:
(§1)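 Parasite DNA was quantified by SYBR Green I fluorescence (ex 485, em 535 nm) after overnight lysis in saponin/Triton buffer at room temperature. Cultures at 0.3% parasitemia and 2.5% hematocrit were first exposed to compound for 72 h at 37 C; signals were normalised to artemisinin (0.29 uM) and vehicle wells.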

Experiment [2] is described as follows: High-throughput drug toxicity screening in the BPDCN cell line Gen2.2 (AID 1224824; call rule not given here;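 also: cells exposed to compounds for 48 h before reading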). As to conditions: Gen2.2 BPDCN cells; at 45.8 µM (top of the series) unless noted. Summed up:
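CellTiter-Glo luminescence read after 48 h compound exposure at 37 C defines viability; percent activity set with DMSO as 100% and bortezomib (9.2 uM final) as 0%. 500 exponentially growing cells per well, RPMI plus 10% FBS.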

A short description of experiment [3]: High-throughput drug toxicity screening in the BPDCN cell line Cal-1 (AID 1224825; call rule not given here). As to conditions: Cal-1 BPDCN cell viability, qHTS; at 45.8 µM (top of the series) unless noted. The essentials: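 CellTiter-Glo luminescence after 48 h compound exposure; percent activity scaled with DMSO as 100% and bortezomib (9.2 uM final) as 0%. Cal-1 cells seeded at 500/well in RPMI, 10% FBS, no phenol red.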
(qHTS replaces the single test concentration by a dilution series.)

A short description of experiment [4]: qHTS assay for measurement of the activity of small molecule inhibitors on Zika virus induced Caspase-3 activity in human iPSC derived neural progenitor cells (hNPCs) (AID 1224857). Also: % of control where 0% means no effect; nearly all actives have a fitted effect of over 65% in size. Summed up: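 Human iPSC-derived neural progenitor cells pretreated 1 hr with compounds, then infected with Zika virus (2 FFU/cell) for 6 hours at 37 C. Caspase-3/7 measured by Caspase-Glo luminescence; % inhibition calculated from induction scaled to uninfected (0%) and infected (100%) wells.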

Experiment [5] in a line: qHTS assay for measurement of the activity of small molecule inhibitors on Zika virus induced Caspase-3 activity in human astrocytoma cells (AID 1224859).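 Also: plate controls were ZIKV-infected untreated cells for no effect and uninfected cells for full effect.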 The essentials: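 SNB-19 astrocytoma cells, 250/well, pretreated 1 h with compounds, then Zika virus at 2 FFU/cell for 6 h at 37 C; Caspase-Glo 3/7 luminescence after 30 min; percent inhibition normalised to uninfected and infected controls.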

A short description of experiment [6]: qHTS Screen of the MIPE 4.0 Collection Against Ewings Sarcoma (TC32) (AID 1259256). Also: nearly all actives have a fitted effect of over 45% in size. Also: potency is read from the fitted curve at half-maximal effect. The essentials:
(§2)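 Dose series incubated 48 h with cells in RPMI plus 5% FBS, glutamine and penicillin/streptomycin; cell viability then quantified via CellTiter-Glo.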

Experiment [7] can be described thus: qHTS assay to identify small molecule inhibitors of chordoma cells - UCH-1 (AID 1259355). Also: % is scaled to controls: 0 for no effect and ±100 for the full control effect; nearly all actives have a fitted effect of over 55% in size. The essentials:
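Screening used approved and investigational drugs in 15-point titration against 800 seeded cells per well. A fixed combination of auranofin with camptothecin, doxorubicin, rubitecan and topotecan followed compound addition, and growth was scored by CellTiter-Glo after 48hr.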

A short description of experiment [8]: qHTS assay to identify small molecule inhibitors of chordoma cells - UCH-2 (AID 1259356). Also: % is scaled to controls: 0 for no effect and ±100 for the full control effect.
Experiment [9] in a line: qHTS profiling of the MIPE4 collection as inhibitors of Plasmodium falciparum (HB3) proliferation (AID 743347; call rule not given here;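 also: plate controls were DMSO vehicle wells for no effect and artemisinin wells for full effect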). As to conditions: P. falciparum HB3 in erythrocytes, SYBR Green DNA, 72 h; at 28.5 µM (top of the series) unless noted. Summed up:
as §1

Experiment [10] can be described thus: qHTS Screen of the MIPE 4.0 Collection Against Ewings Sarcoma (EW8) (AID 1259255). Also: nearly all actives have a fitted effect of over 35% in size. Also: potency is read from the fitted curve at half-maximal effect.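 As to viability: 100% = DMSO-treated cells and 0% = medium-only wells without cells.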 The essentials:
as §2

Experiment [11] is described as follows: P-glycoprotein substrates identified in KB-3-1 adenocarcinoma cell line, qHTS therapeutic library screen (AID 1346986). Also: nearly all actives have a fitted effect of over 60% in size. Particulars: outcome: dose series up to 44.5 µM unless noted. Summed up: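 Viability by CellTiter-Glo after 72 h compound exposure at 37 degree C, 5% CO2. Cytotoxic call: curve class -1.1 to -2.4, maximum response >50%, AC50 < 10 uM, compared across KB-3-1 and P-gp-overexpressing KB-8-5-11.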

The nature of experiment [12]: qHTS profiling of the MIPE4 collection as inhibitors of Plasmodium falciparum (DD2) proliferation (Rep 2) (AID 743346; call rule not given here). Particulars: P. falciparum Dd2 in erythrocytes, SYBR Green DNA, 72 h; at 28.5 µM (top of the series) unless noted. The essentials: as §1
A short description of experiment [13]: qHTS Screen of the MIPE 4.0 Collection Against Ewings Sarcoma (TC71) (AID 1259253). Also: potency is read from the fitted curve at half-maximal effect; nearly all actives have a fitted effect of over 40% in size. The essentials: as §2
The nature of experiment [14]: qHTS Screen of the MIPE 4.0 Collection Against Ewings Sarcoma (RDES) (AID 1259252). Also: potency is read from the fitted curve at half-maximal effect; nearly all actives have a fitted effect of over 35% in size. Summed up:
as §2

Results filed as inconclusive are left out. Calls of active or inactive are those of the source. Unless noted, calls follow the shape of the dose curve; as a rule, active = well fitted curve in the direction sought with a large enough effect; inconclusive = small, poorly fitted or top-dose-only effect, or another doubt; inactive = no such curve, though single readings can be large; an effect the other way counts as inactive or inconclusive.

As to `O=c1[nH]cc(F)c(=O)[nH]1`, the parasite growth remaining, % of DMSO control (lower = more inhibition) in experiment [1] was found to be 18.8%. In addition, the cell viability, % of control (lower = more cytotoxic) in experiment [2] was 118%. Moreover, the viability (% of control) in experiment [3] was 29.1%. Besides, the Potency entry in experiment [4], in [5] and in experiment [7] was “inactive” in each case. For the same molecule, the Potency in [6] was 9.35 µM (active). Besides, the molecule was classed as inactive in experiment [8].

Consider `NCCc1cnc[nH]1`, for which the parasite growth remaining, % of DMSO control (lower = more inhibition) in experiment [1] stood at 101%. Besides, the growth, % of control in experiment [9] turned out to be 108%. Also, in experiment [2], the cell viability, % of control (lower = more cytotoxic) was determined as 166%. The viability (% of control) in experiment [3] turned out to be 99.6%. Also, the Potency result in experiment [4], in experiment [5], in experiment [10], in [6] and in experiment [7] was “inactive” throughout. For the same molecule, the molecule was classed as inactive in experiment [8] and in experiment [11].

Take `CN1C(C(=O)Nc2ccccn2)=C(O)c2ccccc2S1(=O)=O`: in experiment [1], the parasite growth remaining, % of DMSO control (lower = more inhibition) worked out at 88.2%. Also, the growth, % of control in experiment [9] was found to be 90.6%. Also, the cell viability, % of control (lower = more cytotoxic) in experiment [2] was 61.5%. In experiment [3], the viability (% of control) turned out to be 8.08%. The Potency entry in experiment [4], in [5] and in [7] was “inactive” each time. Further, the result in [8] was inactive.

Consider `OCCN(CCO)c1nc(N2CCCCC2)c2nc(N(CCO)CCO)nc(N3CCCCC3)c2n1`, for which the parasite growth, % of control (lower = inhibition) in experiment [12] amounted to 36.9%. In experiment [2], the cell viability, % of control (lower = more cytotoxic) amounted to 130%. Moreover, the viability (% of control) in experiment [3] was 95.3%. For the same molecule, the Potency result in [4] and in experiment [5] was “inactive” throughout. Further, in experiment [13], the Potency was 20.9 µM (active). Further, the call in experiment [8] was inactive.

For `CCC1(C)CC(=O)NC1=O` (stereo unspecified), in experiment [9], the growth, % of control was determined as 102%. The cell viability, % of control (lower = more cytotoxic) in experiment [2] came out at 184%. For the same molecule, in experiment [3], the viability (% of control) was 128%. In addition, the Potency result in experiment [4], in experiment [5], in experiment [10] and in experiment [7] was “inactive” each time. Besides, the molecule was classed as inactive in experiment [8].

In the case of `Nc1nnc(-c2cccc(Cl)c2Cl)c(N)n1`, in [1], the parasite growth remaining, % of DMSO control (lower = more inhibition) is 98%. Besides, the growth, % of control in experiment [9] was determined as 98.1%. Moreover, the cell viability, % of control (lower = more cytotoxic) in experiment [2] worked out at 86.5%. The viability (% of control) in experiment [3] was determined as 36.7%. Besides, the Potency result in experiment [4], in experiment [5] and in experiment [7] was “inactive” each time. Also, in [8], the result was inactive.

As for `O=c1c(-c2ccc(O)cc2)coc2cc(O)cc(O)c12`, in [1], the parasite growth remaining, % of DMSO control (lower = more inhibition) was 88.4%. Also, in experiment [12], the parasite growth, % of control (lower = inhibition) came out at 57.2%. The same molecule registered a growth, % of control in [9] of 31.8%. The cell viability, % of control (lower = more cytotoxic) in [2] came out at 55.3%. Besides, the viability (% of control) in [3] was 13.8%. Further, the Potency entry in [4], in experiment [10], in experiment [6] and in [7] was “inactive” throughout. Besides, the Potency in experiment [14] was 18.7 µM (active). The call in [11] was inactive.

As to `CC(C)(Oc1ccc(C2CC2(Cl)Cl)cc1)C(=O)O` (stereo unspecified), the parasite growth remaining, % of DMSO control (lower = more inhibition) in experiment [1] was 105% [at 57.5 µM]. Also, the parasite growth, % of control (lower = inhibition) in experiment [12] came out at 92.2% [at 57.5 µM]. In experiment [9], this molecule displayed a growth, % of control of 81.2% [at 57.5 µM]. For the same molecule, in [2], the cell viability, % of control (lower = more cytotoxic) is 77.7% [at 92.2 µM]. In [3], the viability (% of control) was determined as 9.42% [at 92.2 µM]. For the same molecule, the Potency result in experiment [4], in [5] and in experiment [7] was “inactive” each time. The Potency in experiment [10] is 7.62 µM (active); in experiment [6] it was 42.9 µM (active). In [8], the outcome was inactive. Also, the outcome in [11] is “inactive [at 93.4 µM]”.

Take `Clc1ccccc1C(c1ccccc1)(c1ccccc1)n1ccnc1`: the parasite growth remaining, % of DMSO control (lower = more inhibition) in experiment [1] stood at 6.19%. Further, in experiment [12], the parasite growth, % of control (lower = inhibition) was 11%. The growth, % of control in [9] worked out at 5.57%. Also, the cell viability, % of control (lower = more cytotoxic) in experiment [2] was 52.9%. Further, in experiment [3], the viability (% of control) worked out at 74%. The Potency entry in [4], in experiment [5] and in experiment [7] was “inactive” in each case. Moreover, in experiment [13], the Potency was 20.9 µM (active). Also, in experiment [8], the molecule was classed as inactive.

As to `CN(CCOc1ccc(NS(C)(=O)=O)cc1)CCc1ccc(NS(C)(=O)=O)cc1`, the parasite growth remaining, % of DMSO control (lower = more inhibition) in [1] worked out at 89.2%. Besides, the parasite growth, % of control (lower = inhibition) in experiment [12] is 119%. Besides, the growth, % of control in experiment [9] is 56.2%. Moreover, the cell viability, % of control (lower = more cytotoxic) in experiment [2] was found to be 181%. The viability (% of control) in [3] is 112%. Further, the Potency entry in experiment [4], in experiment [5] and in [7] was “inactive” throughout. Further, the Potency in [13] was 16.6 µM (active). The molecule was classed as inactive in experiment [8].

In the case of `CN(C)c1nc(N(C)C)nc(N(C)C)n1`, the parasite growth remaining, % of DMSO control (lower = more inhibition) in [1] was 102%. The molecule also returned a growth, % of control in experiment [9] of 101%. Also, the cell viability, % of control (lower = more cytotoxic) in experiment [2] is 97.5%. Moreover, the viability (% of control) in experiment [3] came out at 106%. Also, the Potency entry in experiment [4], in [5], in [10], in experiment [6] and in [7] was “inactive” each time. For the same molecule, the outcome in experiment [8] was inactive.

In the case of `COc1ccccc1OCCNCC(O)COc1cccc2[nH]c3ccccc3c12` (stereo unspecified), the parasite growth remaining, % of DMSO control (lower = more inhibition) in experiment [1] is 17.9%. Moreover, the growth, % of control in experiment [9] is 5.04%. The cell viability, % of control (lower = more cytotoxic) in experiment [2] came to 167%. Further, the viability (% of control) in experiment [3] was 89.8%. Moreover, the Potency result in experiment [4], in experiment [5], in experiment [6] and in experiment [7] was “inactive” throughout. Besides, the molecule was called inactive in experiment [8].

On to `NCCCCCC(=O)O`, for which the parasite growth remaining, % of DMSO control (lower = more inhibition) in experiment [1] is 91.3%. For the same molecule, the growth, % of control in [9] was 708%. Moreover, the cell viability, % of control (lower = more cytotoxic) in experiment [2] worked out at 140%. Further, the viability (% of control) in [3] turned out to be 130%. The Potency result in experiment [4], in experiment [5], in [10] and in experiment [7] was “inactive” each time. The outcome in [8] was inactive.

Values taken from PubChem BioAssay (NCATS).
